Source: PubChem
An excerpt weighted towards active compounds, which were near 17% of everything screened.
S2 tox – Viability Counterscreen for Primary qHTS for Inhibitors of ATXN expression; S2 cells (HEK-293 line with an ATXN2-luciferase reporter) viability, CellTiter-Fluor protease fluorescence, 24 h; Potency, µM (highest dose often 56.7 µM), hits mostly cytotoxic; hit rate 0.49% among 400,000; also: nearly all actives have a fitted effect of over 40% in size
HepG2 viability – qHTS for Inhibitors of TGF-b: Cytotox Counterscreen; HepG2 CAGA-GFP viability, ATP luminescence, 18 h; Potency, µM (titrated, usually from 46.1 µM), actives largely listed as cytotoxic; hit rate 0.76% among 410,000; AID 588856, 2011
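HepG2 CAGA-GFP cells (1000/well, DMEM with 1% FBS) received compound, then TGF-beta at 500 pg/mL final, and were incubated 18 hours at 37 degrees C. Viability was read by CellTiter-Glo luminescence. Media-only wells were set as complete cell-killing and DMSO as no toxicity.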
ATXN2 expr inh – Primary qHTS for Inhibitors of ATXN expression; HEK-293 ATXN2-luciferase reporter, luminescence, 24 h; Potency, µM (doses to about 57 µM), hits mostly inhibitors; hit rate 0.72% among 360,000; also: nearly all actives have a fitted effect of over 55% in size
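ATXN2-luciferase reporter cells (luciferase flanked by upstream and downstream ATXN2 gene portions) were treated 24 h at 37 °C with compounds at up to 57 uM. SteadyGlo luminescence gave expression; GF-AFC fluorescence gave viability.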
TGFb SMAD3 inh – qHTS for Inhibitors of TGF-b; HepG2 CAGA-GFP TGF-b/SMAD3 reporter, GFP fluorescence, 18 h; TGF-beta stimulated, 500 pg/mL final; Potency, µM (highest dose often 46.1 µM), hits mostly inhibitors; hit rate 1.2% among 410,000; also: nearly all actives have a fitted effect of over 65% in size
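Inhibition of TGF-beta-driven CAGA-GFP reporter expression in HEPG2 cells is measured by cellular GFP fluorescence after 18 h stimulation with 500 pg/mL recombinant TGF-beta in 1% FBS medium at 37 degrees C.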
DT40 TDP1 no CPT – qHTS for Inhibitors of human tyrosyl-DNA phosphodiesterase 1 (TDP1): qHTS in cells in absence of CPT. DT40 Tdp1-/- hTDP1 cells, no CPT, ATP luminescence, 48 h. Potency, µM (top dose mostly 46.2 µM), hits mostly inhibitors. hit rate 15% among 420,000; also: nearly all actives have a fitted effect of over 55% in size
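Readout: luminescence from CellTiter-Glo after 30 min in the dark at RT. Cells: DT40 Tdp1-/- with stable hTDP1, 400/well. Exposure: compounds alone, ≥48 hr, 37 °C.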
TDP1 cell CPT – qHTS for Inhibitors of human tyrosyl-DNA phosphodiesterase 1 (TDP1): qHTS in cells in presence of CPT | hit rate 12% among 420,000 | chicken DT40 Tdp1-/-;hTDP1 cells + 20 nM CPT, ATP luminescence, 48 h | Potency, µM (titrated, usually from 46.2 µM), hits mostly inhibitors; also: nearly all actives have a fitted effect of over 55% in size
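Chicken DT40 Tdp1-/- cells complemented with human TDP1, 400 cells/well, exposed to compounds plus 20 nM camptothecin for at least 48 h at 37 C; viability read as ATP content by CellTiter-Glo luminescence.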
Hits are given with their value; - = inactive; ? = inconclusive; . = no result shown; ! = a repeat was not active; [ ] = another dose, or the depositor's remark. Calls follow the shape of the dose curve; as a rule, active = well fitted curve in the direction sought with a large enough effect; inconclusive = small, poorly fitted or top-dose-only effect, or another doubt; inactive = no such curve, though single readings can be large; an effect the other way counts as inactive or inconclusive.

SMILES	S2 tox	HepG2 viability	ATXN2 expr inh	TGFb SMAD3 inh	DT40 TDP1 no CPT	TDP1 cell CPT
CC(O)CNc1nc2c(c(=O)n(C)c(=O)n2C)n1CCc1ccccc1 (stereo unspecified)	-	-	-	-	16.4µM	?
COc1cc(=O)n2c(c1C(=O)NC(C)c1ccco1)CCN(Cc1cc3ccccc3o1)CC2 (stereo unspecified)	-	.	.	.	-	-[9.04 µM]
Cc1nn(CC(=O)NC2CC2)c(C)c1S(=O)(=O)NC(C)(C)C	?	-	-	-	-	-
C=CCOc1c(CNc2ccc(S(N)(=O)=O)cc2)cccc1OC	-	-	-	-	18µM	?
COc1ccccc1N(CC(=O)N1CCN(c2ccc(F)cc2)CC1)S(=O)(=O)c1ccc(C)cc1	?	-	-	?	18µM	26µM
COc1cccc(-c2nc(CS(=O)(=O)CC(=O)NCCc3cc(OC)ccc3OC)c(C)o2)c1	-	-	-	-	18.4µM	-
Cc1ccc(-c2nc(N/N=C/c3cccnc3)c3ccccc3n2)cc1	-	14µM	-	?	18µM	23µM
COc1ccc(NS(=O)(=O)c2cccc(C(=O)NCC(c3ccc(OC)cc3)N3CCCCC3)c2)cc1 (stereo unspecified)	-	-	-	-	-	?
COc1cccc(-c2oc3ccc(C)cc3c(=O)c2O)c1	-	-	?	8.9µM	13µM	21µM
Cc1ccc(S(=O)(=O)N2CCCCC2)cc1NC(=O)Cn1cnnn1	-	-	.	-	-	-
Cc1c(C(=O)Nc2cccc(F)c2)sc2nc(-c3cc4ccccc4oc3=O)[nH]c(=O)c12	.	-	.	-	?	23µM
COc1cc(CNC(=O)C2CCCN2S(=O)(=O)c2ccccc2)cc(OC)c1OC (stereo unspecified)	-	-	-	-	-	-
Cc1ccc2nc(NCCCO)nc(-c3ccccc3)c2c1	-	-	-	-	12µM	13µM
COc1ccc(C2C(C(C)=O)=C(C)N=c3s/c(=C\c4ccco4)c(=O)n32)c(OC)c1 (stereo unspecified)	.	-	.	-	-	8.2µM
Cc1ccc(NC(=O)CSc2ccc(-c3ccccn3)nn2)cc1	-	-	?	?	?	?
Cn1c(=O)n(C)c2cc(/C=N/NC(=S)NCc3ccccc3)ccc21	-	-	-	-	26µM	?
N#C/C(=C\c1ccc(O)c(O)c1)C(=O)Nc1cccc2ncccc12	-	-	-	-	-	?
C=CCn1ccc(=O)nc1SC	-	-	-	-	-	-
O=C1C=C(Nc2ccccc2O)c2ccccc2C1=O	?	2.5µM	14µM	1.8µM	3.3µM	3.7µM
Cc1ccc(NC(c2ccccc2)c2nc3ccccc3[nH]c2=O)cc1 (stereo unspecified)	-	-	.	?	?	?
COC(=O)[C@H]1C[C@H](OC(=O)NCc2ccco2)[C@@]2(O)CN(S(=O)(=O)c3ccc(C)cc3)CC2[C@H]1C(=O)OC (stereo partly specified)	-	-	-	-	?	?
CCOC(=O)/C=C1\SCC(=O)N1CC(=O)Nc1cccc(F)c1	-	-	-	-	-	-
Cc1cc(C(=O)CSc2nnc(N)s2)c(C)n1CCc1ccc(F)cc1	-	-	-	-	-	?
CCc1ccc(Oc2nnnn2-c2ccc(C(N)=O)cc2)cc1	-	-	-	-	-	-
CCOC(=O)C1=C(c2ccccc2)N=c2s/c(=C\c3cc(OC)c(OC)c(OC)c3)c(=O)n2C1c1cccs1 (stereo unspecified)	-	-	-	-	6.5µM	?
SMILES	S2 tox	HepG2 viability	ATXN2 expr inh	TGFb SMAD3 inh	DT40 TDP1 no CPT	TDP1 cell CPT
CC1(C(=O)NS(=O)(=O)c2ccccc2Cl)CCN1C(=O)CCC1CCCC1 (stereo unspecified)	-	-	-	-	-	-
CCCN(CC(=O)Nc1ccccc1C)C(=O)c1ccc(NC2CC2)c([N+](=O)[O-])c1	?	-	-	-	-	-
COc1ccc(CC(N)c2csc(Nc3ccc(C(=O)c4ccccc4)cc3)n2)cc1 (stereo unspecified)	?	-	35.5µM	?	9.2µM	11.6µM
Cc1cccc(-c2nc(CSCC(=O)NCCc3ccc(Cl)cc3)c(C)o2)c1	.	-	.	12.6µM	?	?
Nc1nc2ccccc2n1/N=C/c1cccnc1	?	-	-	-	-	-
O=C1Nc2ccc3c(c2C1=Cc1cc2c(cc1Br)OCO2)OCO3	?	-	?	?	4.6µM	3.3µM
CC(C)=CCc1c(-c2ccc(O)cc2O)oc2c3c(cc(O)c2c1=O)OC(C)(C)C=C3	?	-	?	?	?	20.6µM
O=C(Nc1ccc(Cl)c(Cl)c1)OCCNC(=O)c1ccncc1	-	-	-	-	23.1µM	?
CCCC(O)(CCC)C(=O)NNc1ccccc1	-	-	-	-	-	-
O=C(Nc1ccc(F)cc1)C1C2CCC3C(CCC21)C3(Cl)Cl (stereo unspecified)	-	-	-	-	18.4µM	?
Cc1c(NC(=O)c2sc3c([N+](=O)[O-])cccc3c2Cl)cccc1-c1nc2ccccc2o1	-	-	-	-	-	?
CCCN(CCC)C(=S)NC(=O)c1ccc(Cl)cc1Cl	-	-	-	?	?	18.4µM
Cc1ccc(-n2nnnc2CNC(=O)c2ccc([N+](=O)[O-])o2)cc1C	?	-	-	?	7.3µM	13µM
Cc1ccc(C(c2nnnn2Cc2cccs2)N2CCN(Cc3ccc4c(c3)OCO4)CC2)cc1 (stereo unspecified)	?	-	-	-	9.2µM	7.3µM
COc1cccc(NC(=S)N(CCc2c(C)[nH]c3ccccc23)Cc2cccs2)c1	?	-	?	?	16µM	?
Cc1cc(C)c2c(=O)n3c(nc2c1)C(Cc1ccc(O)cc1)NC(=O)c1cc2ccccc2cc1-3 (stereo unspecified)	?	-	-	?	18µM	16µM
O=c1[nH]c(C2CCN(S(=O)(=O)c3ccc(C(F)(F)F)cc3)CC2)nc2c1nnn2Cc1ccccc1	-	-	?	?	?	?
COc1cccc(OCc2nnc(SCC(=O)NCc3ccco3)n2C)c1	-	-	-	-	-	-
Cc1ccccc1N1CCN(C2CCCN(C(=O)c3cn4cccc(C)c4n3)C2)CC1 (stereo unspecified)	?	-	?	-	8.2µM	23µM
CCC(=O)N1CCc2cc(Br)cc(S(=O)(=O)CCC(=O)N3CCN(c4ccc(OC)cc4)CC3)c21	-	-	-	-	-	-
COc1ccc2[nH]c(C(O)C(O)c3nc4c(OC)c(OC)ccc4[nH]3)nc2c1OC (stereo unspecified)	.	-	.	-	0.28µM	1µM
Cc1cc(N)c(-n2cc3c(c2-c2ccc(Br)cc2)c(=O)n(C)c(=O)n3C)cc1C	?	-	-	-	13µM	16µM
O=C(/C=C/Nc1ccc(Br)cn1)c1cccc(OC(F)F)c1	-	-	.	-	?	?
O=C(CNc1ccccc1F)Nc1cc(S(=O)(=O)N2CCCCC2)ccc1Cl	-	-	-	-	-	-
Cc1ccccc1Nc1c(-c2ccc(Cl)s2)nc2cccc(C)n12	-	-	-	-	?	8.2µM
O=C1C2C3CCC(O3)C2C(=O)N1c1cc(OCC(F)F)cc([N+](=O)[O-])c1 (stereo unspecified)	-	-	-	-	-	-
